Screening data deposited in PubChem by several laboratories.
Cl transport mod – modulates chloride dependent transport by human KCC2; Q9H2X9; KCC2 cells, thallium flux FluoZin-2 fluorescence; B-score of Tl+ flux slope (higher = more flux/activation; lower = inhibition) at 10 µM; actives 2.2% (n = 190,000);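 active = thallium flux slope and its plate-corrected score both differing from the plate sample mean at a set confidence after two filtering rounds, in either direction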;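 also: slope of fluorescence scaled to starting intensity during 10 to 20 s after thallium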
Target sequence (Q9H2X9 whole entry, looked up): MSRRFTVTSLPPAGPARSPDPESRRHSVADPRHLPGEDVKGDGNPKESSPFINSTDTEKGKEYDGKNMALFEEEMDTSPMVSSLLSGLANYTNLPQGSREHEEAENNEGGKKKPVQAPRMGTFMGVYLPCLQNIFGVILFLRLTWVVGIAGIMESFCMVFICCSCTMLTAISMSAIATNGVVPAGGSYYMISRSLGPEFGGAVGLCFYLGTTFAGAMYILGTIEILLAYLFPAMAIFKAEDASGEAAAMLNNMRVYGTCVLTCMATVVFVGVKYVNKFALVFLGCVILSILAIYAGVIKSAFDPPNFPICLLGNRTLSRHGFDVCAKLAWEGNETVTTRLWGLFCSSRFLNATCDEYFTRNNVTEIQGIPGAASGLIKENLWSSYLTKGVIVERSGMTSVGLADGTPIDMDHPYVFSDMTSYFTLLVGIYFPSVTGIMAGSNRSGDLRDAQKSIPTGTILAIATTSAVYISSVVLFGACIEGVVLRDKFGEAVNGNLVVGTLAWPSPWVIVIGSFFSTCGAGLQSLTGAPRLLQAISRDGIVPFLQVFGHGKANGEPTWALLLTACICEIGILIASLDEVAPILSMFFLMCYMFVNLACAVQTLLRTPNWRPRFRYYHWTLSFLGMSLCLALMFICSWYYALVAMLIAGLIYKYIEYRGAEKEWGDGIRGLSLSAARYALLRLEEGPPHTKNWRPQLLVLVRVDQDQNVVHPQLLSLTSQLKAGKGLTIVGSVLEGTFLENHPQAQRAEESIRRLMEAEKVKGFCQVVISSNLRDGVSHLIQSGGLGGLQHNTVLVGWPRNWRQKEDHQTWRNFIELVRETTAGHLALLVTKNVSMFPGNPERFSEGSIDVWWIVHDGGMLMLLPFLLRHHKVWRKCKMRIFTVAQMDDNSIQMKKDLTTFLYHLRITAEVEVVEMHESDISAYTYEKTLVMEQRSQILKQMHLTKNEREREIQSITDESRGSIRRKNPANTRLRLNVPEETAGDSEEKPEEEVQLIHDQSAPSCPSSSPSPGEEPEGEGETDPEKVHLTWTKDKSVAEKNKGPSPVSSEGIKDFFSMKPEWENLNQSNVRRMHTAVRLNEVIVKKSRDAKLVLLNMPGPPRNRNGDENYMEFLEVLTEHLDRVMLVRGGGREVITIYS
Ins promoter up – MIN6 insulin promoter up-regulation; MIN6 insulin promoter-GFP reporter, high-content imaging; stronger effect = higher value; z-score at 5 µM; actives 0.3% (n = 190,000); AID 1625;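 active = z-score above 3 at 5 µM with at least 500 cells counted in the well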
WT yeast gro inh – growth inhibition of WT yeast, mitochondrial fusion screen; mitochondrial fusion phenotypic screen, WT strain; actives 2.1% (n = 190,000); inhibition, % at 10 µM; in the data active = inhibition above about 58%; tested in S. cerevisiae
L major viab – inhibitors of Leishmania major promastigote growth | Leishmania major promastigotes, resazurin fluorescence viability | inhibition, % at 10 µM | actives 9% (n = 200,000); in the data active = inhibition above about 50%;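 also: promastigotes grown with compound for 44 hours at 28 °C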
INS promoter inh – TRM-6 insulin promoter activity inhibition; TRM-6 cells (human fetal islet line), insulin promoter-eGFP reporter, imaging; reporter expression induced with tamoxifen; inhibition, % at 2 µM; actives 0.9% (n = 130,000); AID 1273;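 active = inhibition above the mean plus 3 SD, with well images judged a real hit on visual review, cut at about 60% in these data, passing the limit was not always enough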
ROMK primary – modulators of human ROMK potassium channel; Tet-inducible ROMK, thallium flux fluorescence; actives lie on both sides; AID 1918; actives 2% (n = 130,000); P48048; B-score at 10 µM;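 active = signal ratio slope over the read window, or its plate-corrected B-score, at least 3 SD from the plate mean, either direction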;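 also: B-score of the F/F0 ratio slope over 7 to 12 s after thallium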
An asterisk follows results filed as active; · = no result shown. A selection: hits, their analogues and other compounds. The true share with any hit is near 12%.

SMILES | Cl transport mod | Ins promoter up | WT yeast gro inh | L major viab | INS promoter inh | ROMK primary
CC1(C)CC(=O)c2cc(C(=O)NCc3ccco3)c(=O)n(-c3ccc(Cl)cc3)c2C1 | 0.25 | 1.1 | -14 | 45 | -11 | ·
OCCN1CCN(C(=S)Nc2ccc(Oc3ccccc3)cc2)CC1 | -1.1 | -0.76 | -1 | -5 | · | -0.64
CCOC(=O)c1cc(C)sc1/N=C/C1C(=O)CCCC1=O | -0.61 | -0.36 | 0 | -7 | -13 | 0.026
Cc1noc(C)c1CSc1ncnc2sc(C)c(C)c12 | 0.27 | 0 | 4 | 6 | -100 | ·
CCOC(=O)Nc1ccc(S(=O)(=O)NC2CCCCC2)cc1 | -0.22 | -0.36 | 3 | 3 | -49 | -0.044
CN1CCN(CCCNC(=O)c2ccc(/C=C3/Sc4ccccc4N(Cc4cccc(Cl)c4)C3=O)cc2)CC1 | 0.6 | -0.3 | 97* | 100* | · | -0.98
Cc1cccc(C)c1OCCNC(=O)c1ccc2ccccc2n1 | -0.73 | 0.71 | 68* | 7 | · | -1.6
COc1ccc(-c2nnc(SCCc3ccccc3)n2N)cc1 | · | · | 6 | -1 | -186 | ·
Cc1cccc2sc(NC(=O)CCn3cccc3)nc12 | -0.58 | 0.17 | 6 | 28 | · | -1.1
Cc1cc(/C=N/NC(N)=S)c(C)n1-c1ccc(Br)cc1 | 0.48 | · | 5 | 99* | · | 0.49
c1cncc(Nc2nc(-c3cccs3)cs2)c1 | -1.3 | · | 2 | 13 | 50 | -1.7
O=c1c2cn[nH]c2nc(SCc2ccccc2F)n1-c1ccc(Br)cc1 | -2.1 | -0.65 | 79* | 12 | 14 | -3.1
Cc1cccc(N2CCN(C(=O)CCN3C(=S)NC(C)(C)CC3C)CC2)c1C (stereo not drawn) | -0.36 | -0.92 | 13 | 65* | · | 0.59
O=C1CCN(C(=O)/C=C/c2ccccc2)c2ccccc21 | 0.45 | -0.45 | 6 | -3 | 39 | 0.7
O=c1cc(CN2CCN(c3ccccc3)CC2)c2cc(O)c(-c3ccccc3)cc2o1 | · | 0.4 | 7 | 73* | 55 | ·
COc1ccc(-c2nc(N)n(C(=O)c3ccco3)n2)cc1 | 0.99 | 0.96 | -5 | -6 | -7 | -0.32
CCc1ccccc1NC(=O)CSc1nc2n[nH]c(C)c2c(=N)n1-c1cccc(OC)c1 | 0.27 | -1.6 | -5 | 90* | 23 | ·
Fc1ccccc1NC(=S)N(CCN1CCCCCC1)Cc1cccs1 | -0.13 | 0.05 | 11 | 45 | -27 | -2.4
COC(=O)C1=C(CSc2nc3ccccc3o2)NC(=O)NC1c1cc(C)ccc1C (stereo not drawn) | 0 | 0.04 | 75* | 22 | 29 | -0.73
O=C(O)c1cc(-c2ccncc2)nc2ccc(F)cc12 | · | 3* | -9 | -4 | -12 | 0.4
CCCCOc1ccc(Br)cc1/C(C)=N/NC1=NCCN1 | 0.0026 | · | 77 | 101* | -356 | ·
Cc1cccc(C2(c3cccc(C)c3)CC2C(=O)NCC2CCCO2)c1 (stereo not drawn) | -0.62 | -0.05 | -1 | -3 | · | -0.2
O=C(CCN1CCCCC1)c1ccc2c(c1)OCCO2 | 0.12 | -0.51 | 6 | 26 | -14 | -0.12
CCCCn1c(=O)[nH]c(=O)c2c1nc(-c1ccc(-c3ccc(F)cc3)o1)n2C | 0.45 | -0.47 | · | · | · | ·
O=C(N/C(=C/c1cccc([N+](=O)[O-])c1)C(=O)N1CCCCCC1)c1cccs1 | -0.11 | 0.23 | 3 | 61* | -41 | 0.76
SMILES | Cl transport mod | Ins promoter up | WT yeast gro inh | L major viab | INS promoter inh | ROMK primary
COc1ccc(NC(=O)CSc2nnc(-c3cccs3)n2C)cc1OC | 0.086 | 3.5* | -4 | -3 | -15 | -0.043
O=C(Cn1nc(Cc2ccncc2)c2ccccc2c1=O)N1CCN(C(=O)c2ccco2)CC1 | -1.2 | -1.4 | 12 | -10 | · | ·
O=C(Nc1cc([N+](=O)[O-])ccc1Cl)C(Sc1ccccc1)c1ccccc1 (stereo not drawn) | -0.2 | 0.14 | 23 | 96* | -34 | 0.0049
O=C(NC1=NCCS1)C12CC3CC(CC(C3)C1)C2 | -0.064 | 0.27 | 13 | 5 | 53 | ·
CCc1ccc(Nc2nnc(SCC(=O)Nc3cccnc3Cl)s2)cc1 | -3.1 | 0.69 | 13 | 90* | · | ·
COc1ccc(C(=O)NCc2nnc(SCC(=O)N3CCc4ccccc43)n2C2CCCCC2)cc1 | 1.1 | -0.19 | -3 | -6 | · | ·
COc1cc(C(=O)CCN2CCC(c3ccccc3)C2)cc(OC)c1OC (stereo not drawn) | 0.099 | · | -5 | 81* | -28 | ·
CCOC(=O)C1CCCN(c2ncnc3c2[nH]c2cccc(OC)c23)C1 (stereo not drawn) | · | · | 51 | 76* | 21 | -0.17
Cc1cccc(C)c1NC(=O)CCCSc1nnc(-c2ccc(Cl)cc2)n1-c1ccccc1 | -0.71 | -0.36 | 36 | 56* | 35 | ·
CCOc1ncccc1C(=O)OCC(=O)Nc1c(C)cccc1C | 0.22 | -0.23 | 1 | -3 | -56 | 0.077
N=c1c(-c2nc3ccccc3[nH]2)cc(C(=O)c2cccs2)nn1-c1ccccc1 | 0.41 | · | -9 | 100* | 33 | ·
CC(=O)c1c(C)nc(-c2ccccc2)n1O | · | 1.3 | -20 | 0 | 9 | ·
CCOC(=O)c1c(NC(=S)Nc2ccc(OC)cc2)sc2c1CCC2 | -1.3 | 0.16 | 1 | 0 | 17 | ·
CN(C)c1ccc(P(=O)(Nc2cccc(C(F)(F)F)c2)N2CCOCC2)c(NC(=O)c2cccs2)c1 (stereo not drawn) | -0.26 | -0.5 | 9 | 59* | -47 | -0.65
COc1cccc(C(=O)COc2cccc(NC(=O)c3ccco3)c2)c1 | -0.86 | -0.17 | -7 | 40 | · | -0.22
CSc1sc(C(=O)N(C)C)cc1S(=O)(=O)C(C)C | -0.65 | 0.69 | · | · | · | 0.65
O=C(N=Nc1c(O)[nH]c2ccc(Cl)cc12)c1cc(-c2cccs2)nc2ccccc12 | 1.4 | 0.2 | -5 | 52* | 5 | 0.28
O=C(Cc1ccccc1F)Nc1nc(-c2cccnc2)cs1 | 0.073 | 0.2 | 0 | 52* | · | -0.07
COCCNC(=O)Cn1nc(C)c([N+](=O)[O-])c1C | 0.58 | -0.08 | -19 | -8 | · | 0.33
Cc1c(C(=O)N2CCOCC2)sc2nc(-c3ccccc3)cn12 | 0.31 | 0.01 | -12 | -5 | · | ·
CCOc1ccccc1CN(CCc1ccc2c(c1)OCO2)Cc1ccccn1 | -0.13 | -1.7 | 12 | 82* | · | -0.81
COC(=O)c1ccc(NC(=O)CNCc2ccncc2)cc1 | 0.78 | -0.14 | -12 | 56* | 11 | 0.61
C[N+]1=C(/C=C/Nc2ccccc2Cl)C(C)(C)c2ccccc21 | -2.3 | · | 48 | 98* | -59 | ·
Cc1ccc(C(=O)NCc2ccc(N3CCN(C(=O)OC(C)(C)C)CC3)cc2)cc1 | 0.78 | 0.17 | 61* | 2 | -3 | ·
Cc1ccccc1NC(=O)COC(=O)CNC(=O)c1sc2ccccc2c1Cl | -2 | 0.04 | 6 | 87* | -11 | 0.29
